# Experiments:
# Assay in all cases: DAPPL (digital affinity profiling via proximity ligation, sequencing); 10 mM Tris-HCl pH 7.5, 50 mM NaCl, 1 mM DTT, 4% glycerol, room temperature, 30 min; GST-TFs on glutathione beads, 16-mer random dsDNA library, 0.1% formaldehyde crosslink after washing; high values mean tight binding
# [1] = target: T1, FEV (Homo sapiens, UniProt Q99581 1-238); conditions: protein: recombinant; tags: N-terminal GST; dsDNA, one strand shown
# T1 sequence: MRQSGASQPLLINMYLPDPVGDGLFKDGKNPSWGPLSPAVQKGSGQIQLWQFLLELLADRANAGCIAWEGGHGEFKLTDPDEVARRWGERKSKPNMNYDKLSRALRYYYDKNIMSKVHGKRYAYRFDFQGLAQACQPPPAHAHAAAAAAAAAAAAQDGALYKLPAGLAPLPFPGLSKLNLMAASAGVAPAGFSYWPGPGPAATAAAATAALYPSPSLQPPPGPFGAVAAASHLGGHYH
# How it was run: (§1)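 Each value of binding signal is a hexamer's read frequency for a factor divided by the same hexamer's frequency in the tag-only sample. Barcoded, bead-captured GST fusions of human transcription factors made in yeast were pooled with that sample and incubated with 200 nmole of a random double-stranded 16-mer DNA library in Tris/NaCl/DTT/glycerol buffer at room temperature for 30 min. Washing, 0.1% formaldehyde crosslinking, proximity ligation, PCR and Illumina NextSeq500 sequencing followed.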
# [2] = target: ETV5 (Homo sapiens, UniProt P41161 1-510); conditions: protein: recombinant; tags: N-terminal GST; dsDNA, one strand shown
# Sequence of ETV5 (P41161 whole entry): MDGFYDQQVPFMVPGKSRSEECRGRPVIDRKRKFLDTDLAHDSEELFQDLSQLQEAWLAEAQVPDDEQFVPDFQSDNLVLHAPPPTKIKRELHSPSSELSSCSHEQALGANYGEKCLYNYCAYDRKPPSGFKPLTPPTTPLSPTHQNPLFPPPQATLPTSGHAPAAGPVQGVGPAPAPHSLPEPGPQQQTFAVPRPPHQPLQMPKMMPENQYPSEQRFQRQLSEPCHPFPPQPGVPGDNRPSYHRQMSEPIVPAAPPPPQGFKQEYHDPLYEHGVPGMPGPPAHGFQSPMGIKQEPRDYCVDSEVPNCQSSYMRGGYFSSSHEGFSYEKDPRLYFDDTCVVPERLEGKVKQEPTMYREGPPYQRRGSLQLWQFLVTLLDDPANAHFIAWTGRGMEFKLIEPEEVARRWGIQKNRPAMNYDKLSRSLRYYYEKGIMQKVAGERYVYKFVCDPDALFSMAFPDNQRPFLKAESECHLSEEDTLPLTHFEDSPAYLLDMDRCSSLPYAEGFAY
# How it was run: as §1
# [3] = target: HSF1 (Homo sapiens, UniProt Q00613 1-529); conditions: protein: recombinant; tags: N-terminal GST; chain copies: 3; dsDNA, one strand shown
# Sequence of HSF1 (Q00613 whole entry): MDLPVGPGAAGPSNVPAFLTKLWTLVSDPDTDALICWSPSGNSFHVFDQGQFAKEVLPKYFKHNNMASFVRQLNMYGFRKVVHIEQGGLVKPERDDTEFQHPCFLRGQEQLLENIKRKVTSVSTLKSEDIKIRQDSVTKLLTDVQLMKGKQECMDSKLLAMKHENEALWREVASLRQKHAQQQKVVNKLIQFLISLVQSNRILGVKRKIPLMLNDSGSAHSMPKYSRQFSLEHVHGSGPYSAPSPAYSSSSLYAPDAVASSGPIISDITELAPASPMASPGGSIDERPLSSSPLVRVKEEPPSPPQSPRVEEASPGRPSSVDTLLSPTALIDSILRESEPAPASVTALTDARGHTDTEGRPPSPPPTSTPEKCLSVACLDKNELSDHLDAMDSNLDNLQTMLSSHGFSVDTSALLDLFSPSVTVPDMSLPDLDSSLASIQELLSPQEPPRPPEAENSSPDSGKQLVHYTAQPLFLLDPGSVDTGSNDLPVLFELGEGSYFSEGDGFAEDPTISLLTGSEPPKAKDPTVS
# How it was run: as §1
# [4] = target: T2, SPIC (Homo sapiens, UniProt Q8N5J4 1-248); conditions: protein: recombinant; tags: N-terminal GST; dsDNA, one strand shown
# T2 sequence: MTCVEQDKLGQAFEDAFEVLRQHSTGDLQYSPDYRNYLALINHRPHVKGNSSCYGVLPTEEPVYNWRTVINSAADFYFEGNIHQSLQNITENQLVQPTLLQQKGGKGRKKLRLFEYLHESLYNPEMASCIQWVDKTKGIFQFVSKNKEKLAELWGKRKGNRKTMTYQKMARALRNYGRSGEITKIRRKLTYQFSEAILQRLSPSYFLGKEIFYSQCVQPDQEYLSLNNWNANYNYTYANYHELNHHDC
# How it was run: as §1
# [5] = target: ELF4 (Homo sapiens, UniProt Q99607 1-663); conditions: protein: recombinant; tags: N-terminal GST; dsDNA, one strand shown
# Sequence of ELF4 (Q99607 whole entry): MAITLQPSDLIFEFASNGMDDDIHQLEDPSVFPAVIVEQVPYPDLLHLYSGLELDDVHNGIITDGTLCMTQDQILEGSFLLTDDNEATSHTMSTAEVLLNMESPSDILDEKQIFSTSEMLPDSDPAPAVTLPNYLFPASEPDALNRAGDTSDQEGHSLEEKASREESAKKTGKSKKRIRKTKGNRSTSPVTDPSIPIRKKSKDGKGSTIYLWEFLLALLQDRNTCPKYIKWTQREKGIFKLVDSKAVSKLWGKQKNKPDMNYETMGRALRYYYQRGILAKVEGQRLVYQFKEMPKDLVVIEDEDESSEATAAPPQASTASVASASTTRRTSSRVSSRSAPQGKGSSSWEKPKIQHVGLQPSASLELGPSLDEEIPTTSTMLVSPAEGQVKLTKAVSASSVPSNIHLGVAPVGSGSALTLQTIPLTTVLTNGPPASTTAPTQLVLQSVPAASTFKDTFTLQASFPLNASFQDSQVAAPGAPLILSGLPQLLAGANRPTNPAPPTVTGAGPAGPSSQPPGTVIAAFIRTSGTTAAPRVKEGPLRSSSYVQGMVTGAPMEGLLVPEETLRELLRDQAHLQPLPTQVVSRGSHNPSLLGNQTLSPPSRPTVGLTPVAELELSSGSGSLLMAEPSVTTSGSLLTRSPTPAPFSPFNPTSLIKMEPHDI
# How it was run: as §1
# [6] = target: T3, ELK4 (Homo sapiens, UniProt P28324-2 1-405); conditions: protein: recombinant; tags: N-terminal GST; dsDNA, one strand shown
# T3 sequence: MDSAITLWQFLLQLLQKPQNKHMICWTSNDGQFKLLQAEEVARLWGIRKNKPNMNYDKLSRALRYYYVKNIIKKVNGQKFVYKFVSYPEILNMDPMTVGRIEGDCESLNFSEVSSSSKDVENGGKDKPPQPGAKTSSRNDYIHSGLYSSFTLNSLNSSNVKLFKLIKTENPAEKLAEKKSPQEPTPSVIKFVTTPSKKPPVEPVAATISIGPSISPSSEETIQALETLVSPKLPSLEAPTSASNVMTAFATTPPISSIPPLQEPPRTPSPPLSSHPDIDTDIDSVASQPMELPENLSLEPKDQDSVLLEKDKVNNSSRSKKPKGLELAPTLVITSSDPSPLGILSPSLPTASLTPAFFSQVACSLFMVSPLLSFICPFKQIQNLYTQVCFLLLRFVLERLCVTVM
# How it was run: as §1
# [7] = target: T4, ETV2 (Homo sapiens, UniProt O00321 1-342); conditions: protein: recombinant; tags: N-terminal GST; dsDNA, one strand shown
# T4 sequence: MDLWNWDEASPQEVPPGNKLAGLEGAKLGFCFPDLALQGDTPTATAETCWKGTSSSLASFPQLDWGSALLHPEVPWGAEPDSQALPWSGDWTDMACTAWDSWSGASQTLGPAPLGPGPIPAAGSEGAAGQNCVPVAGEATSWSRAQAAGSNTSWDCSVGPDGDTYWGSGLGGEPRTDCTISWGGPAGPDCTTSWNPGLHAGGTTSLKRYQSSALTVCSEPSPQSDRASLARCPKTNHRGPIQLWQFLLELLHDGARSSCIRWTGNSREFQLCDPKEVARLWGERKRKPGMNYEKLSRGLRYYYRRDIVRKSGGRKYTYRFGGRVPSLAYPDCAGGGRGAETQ
# How it was run: as §1
# [8] = target: T5, ELF3 (Homo sapiens, UniProt P78545 1-371); conditions: protein: recombinant; tags: N-terminal GST; dsDNA, one strand shown
# T5 sequence: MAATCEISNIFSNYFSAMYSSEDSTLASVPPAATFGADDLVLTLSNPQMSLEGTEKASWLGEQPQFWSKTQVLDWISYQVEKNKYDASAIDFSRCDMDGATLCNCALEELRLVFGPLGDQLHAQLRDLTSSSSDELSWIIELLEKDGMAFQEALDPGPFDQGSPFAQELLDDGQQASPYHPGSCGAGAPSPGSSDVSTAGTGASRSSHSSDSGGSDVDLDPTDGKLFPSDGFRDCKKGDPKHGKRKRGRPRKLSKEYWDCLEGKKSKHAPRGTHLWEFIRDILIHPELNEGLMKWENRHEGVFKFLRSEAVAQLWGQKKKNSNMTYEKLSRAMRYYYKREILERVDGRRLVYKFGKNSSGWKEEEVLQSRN
# How it was run: as §1
# [9] = target: CRX (Homo sapiens, UniProt O43186 1-299); conditions: protein: recombinant; tags: N-terminal GST; dsDNA, one strand shown
# Sequence of CRX (O43186 whole entry): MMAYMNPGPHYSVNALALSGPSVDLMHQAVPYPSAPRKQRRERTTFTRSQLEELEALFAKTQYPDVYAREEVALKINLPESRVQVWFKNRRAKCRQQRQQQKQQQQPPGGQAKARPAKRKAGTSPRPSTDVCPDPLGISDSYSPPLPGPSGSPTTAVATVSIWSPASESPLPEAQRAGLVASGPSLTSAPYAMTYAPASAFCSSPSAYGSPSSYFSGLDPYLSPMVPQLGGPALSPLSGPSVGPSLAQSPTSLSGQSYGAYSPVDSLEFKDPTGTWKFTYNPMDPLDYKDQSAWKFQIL
# How it was run: as §1
# [10] = target: ETV1 (Homo sapiens, UniProt P50549 1-477); conditions: protein: recombinant; tags: N-terminal GST; dsDNA, one strand shown
# Sequence of ETV1 (P50549 whole entry): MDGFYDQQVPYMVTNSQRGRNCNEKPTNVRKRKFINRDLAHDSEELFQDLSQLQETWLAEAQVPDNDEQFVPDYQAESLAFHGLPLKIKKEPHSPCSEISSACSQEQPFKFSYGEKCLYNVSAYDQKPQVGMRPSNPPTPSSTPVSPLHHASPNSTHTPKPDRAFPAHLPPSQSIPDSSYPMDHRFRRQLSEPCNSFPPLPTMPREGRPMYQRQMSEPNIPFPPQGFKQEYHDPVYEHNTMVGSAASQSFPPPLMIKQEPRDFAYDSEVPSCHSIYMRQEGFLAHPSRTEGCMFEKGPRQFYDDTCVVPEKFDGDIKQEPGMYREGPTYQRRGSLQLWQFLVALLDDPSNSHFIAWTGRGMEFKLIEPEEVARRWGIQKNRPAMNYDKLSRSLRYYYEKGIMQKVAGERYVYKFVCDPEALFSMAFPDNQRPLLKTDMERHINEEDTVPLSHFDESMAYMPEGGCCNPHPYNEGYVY
# How it was run: as §1
# [11] = target: T6, ERF (Homo sapiens, UniProt P50548 1-548); conditions: protein: recombinant; tags: N-terminal GST; dsDNA, one strand shown
# T6 sequence: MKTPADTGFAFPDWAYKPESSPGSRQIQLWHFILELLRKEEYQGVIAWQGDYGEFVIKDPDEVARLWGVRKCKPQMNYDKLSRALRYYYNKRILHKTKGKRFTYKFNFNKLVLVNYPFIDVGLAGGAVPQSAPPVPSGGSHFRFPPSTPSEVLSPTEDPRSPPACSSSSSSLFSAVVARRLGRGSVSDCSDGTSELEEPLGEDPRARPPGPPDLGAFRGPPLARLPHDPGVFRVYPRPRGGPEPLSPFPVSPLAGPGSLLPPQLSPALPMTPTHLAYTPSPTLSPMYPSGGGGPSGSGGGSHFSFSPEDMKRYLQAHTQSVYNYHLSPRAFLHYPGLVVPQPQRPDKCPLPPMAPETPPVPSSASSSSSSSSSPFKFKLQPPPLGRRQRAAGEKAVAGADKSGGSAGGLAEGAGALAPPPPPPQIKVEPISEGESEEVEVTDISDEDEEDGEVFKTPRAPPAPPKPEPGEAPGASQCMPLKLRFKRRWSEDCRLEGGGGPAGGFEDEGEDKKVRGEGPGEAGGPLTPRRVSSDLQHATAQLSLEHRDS
# How it was run: as §1
# [12] = target: T7, ETV3L (Homo sapiens, UniProt Q6ZN32 1-361); conditions: protein: recombinant; tags: N-terminal GST; dsDNA, one strand shown
# T7 sequence: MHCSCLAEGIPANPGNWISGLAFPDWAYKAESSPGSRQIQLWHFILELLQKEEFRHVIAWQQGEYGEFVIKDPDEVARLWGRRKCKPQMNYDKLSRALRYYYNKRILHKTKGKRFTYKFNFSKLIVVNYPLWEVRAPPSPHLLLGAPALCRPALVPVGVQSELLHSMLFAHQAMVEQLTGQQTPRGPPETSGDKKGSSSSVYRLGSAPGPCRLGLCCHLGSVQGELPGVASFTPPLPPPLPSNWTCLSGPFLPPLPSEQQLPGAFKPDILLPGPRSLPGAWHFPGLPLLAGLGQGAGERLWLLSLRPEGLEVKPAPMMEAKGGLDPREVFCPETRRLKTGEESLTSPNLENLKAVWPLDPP
# How it was run: as §1
# [13] = target: T8, ETS2 (Homo sapiens, UniProt P15036 1-469); conditions: protein: recombinant; tags: N-terminal GST; dsDNA, one strand shown
# T8 sequence: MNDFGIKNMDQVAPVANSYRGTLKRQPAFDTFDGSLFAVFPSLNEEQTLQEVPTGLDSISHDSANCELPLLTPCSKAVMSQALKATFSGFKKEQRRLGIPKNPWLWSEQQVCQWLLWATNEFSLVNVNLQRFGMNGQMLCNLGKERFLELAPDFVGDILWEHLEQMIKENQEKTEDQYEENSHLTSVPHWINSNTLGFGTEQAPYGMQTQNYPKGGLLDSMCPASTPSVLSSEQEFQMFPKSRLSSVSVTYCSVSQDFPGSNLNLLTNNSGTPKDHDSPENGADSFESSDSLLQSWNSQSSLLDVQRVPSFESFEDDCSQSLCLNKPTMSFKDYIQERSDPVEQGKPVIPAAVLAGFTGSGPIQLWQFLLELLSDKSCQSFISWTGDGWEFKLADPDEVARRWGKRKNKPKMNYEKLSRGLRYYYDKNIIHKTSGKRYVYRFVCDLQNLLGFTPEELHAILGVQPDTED
# How it was run: as §1
# [14] = target: T9, SPDEF (Homo sapiens, UniProt O95238 1-335); conditions: protein: recombinant; tags: N-terminal GST; dsDNA, one strand shown
# T9 sequence: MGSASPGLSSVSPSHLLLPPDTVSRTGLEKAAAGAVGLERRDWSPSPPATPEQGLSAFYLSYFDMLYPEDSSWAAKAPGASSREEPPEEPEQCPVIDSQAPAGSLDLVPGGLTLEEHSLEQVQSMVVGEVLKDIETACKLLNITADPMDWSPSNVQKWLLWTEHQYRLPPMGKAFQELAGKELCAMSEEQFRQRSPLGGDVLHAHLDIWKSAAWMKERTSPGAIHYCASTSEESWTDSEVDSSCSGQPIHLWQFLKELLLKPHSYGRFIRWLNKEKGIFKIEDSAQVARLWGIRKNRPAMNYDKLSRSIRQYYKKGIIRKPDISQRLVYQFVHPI
# How it was run: as §1
# [15] = target: T10, ETV7 (Homo sapiens, UniProt Q9Y603 1-341); conditions: protein: recombinant; tags: N-terminal GST; dsDNA, one strand shown
# T10 sequence: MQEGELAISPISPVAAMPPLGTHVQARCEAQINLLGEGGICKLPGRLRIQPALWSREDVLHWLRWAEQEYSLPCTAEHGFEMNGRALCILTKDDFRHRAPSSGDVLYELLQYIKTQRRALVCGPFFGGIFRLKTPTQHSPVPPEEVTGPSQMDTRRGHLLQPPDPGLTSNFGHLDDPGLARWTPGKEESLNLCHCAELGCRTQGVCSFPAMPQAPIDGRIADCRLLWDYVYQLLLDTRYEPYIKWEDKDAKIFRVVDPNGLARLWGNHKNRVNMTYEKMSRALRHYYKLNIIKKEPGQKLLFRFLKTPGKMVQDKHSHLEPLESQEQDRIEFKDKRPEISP
# How it was run: as §1
# [16] = target: T11, ELF5 (Homo sapiens, UniProt Q9UKW6-2 1-255); conditions: protein: recombinant; tags: N-terminal GST; dsDNA, one strand shown
# T11 sequence: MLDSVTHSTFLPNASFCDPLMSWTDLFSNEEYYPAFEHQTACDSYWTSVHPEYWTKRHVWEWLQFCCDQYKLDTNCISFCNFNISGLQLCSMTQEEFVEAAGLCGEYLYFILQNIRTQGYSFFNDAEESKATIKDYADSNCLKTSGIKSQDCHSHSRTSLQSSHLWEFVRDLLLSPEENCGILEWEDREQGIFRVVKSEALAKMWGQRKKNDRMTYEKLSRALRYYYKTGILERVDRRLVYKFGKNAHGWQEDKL
# How it was run: as §1
# [17] = target: T12, ETV3 (Homo sapiens, UniProt P41162-2 1-143); conditions: protein: recombinant; tags: N-terminal GST; dsDNA, one strand shown
# T12 sequence: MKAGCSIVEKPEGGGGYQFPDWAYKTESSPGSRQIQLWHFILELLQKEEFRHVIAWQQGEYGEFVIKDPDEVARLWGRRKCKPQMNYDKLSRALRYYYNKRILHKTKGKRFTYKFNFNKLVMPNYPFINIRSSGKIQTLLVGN
# How it was run: as §1
# [18] = target: ETV6 (Homo sapiens, UniProt P41212 1-452); conditions: protein: recombinant; tags: N-terminal GST; dsDNA, one strand shown
# Sequence of ETV6 (P41212 whole entry): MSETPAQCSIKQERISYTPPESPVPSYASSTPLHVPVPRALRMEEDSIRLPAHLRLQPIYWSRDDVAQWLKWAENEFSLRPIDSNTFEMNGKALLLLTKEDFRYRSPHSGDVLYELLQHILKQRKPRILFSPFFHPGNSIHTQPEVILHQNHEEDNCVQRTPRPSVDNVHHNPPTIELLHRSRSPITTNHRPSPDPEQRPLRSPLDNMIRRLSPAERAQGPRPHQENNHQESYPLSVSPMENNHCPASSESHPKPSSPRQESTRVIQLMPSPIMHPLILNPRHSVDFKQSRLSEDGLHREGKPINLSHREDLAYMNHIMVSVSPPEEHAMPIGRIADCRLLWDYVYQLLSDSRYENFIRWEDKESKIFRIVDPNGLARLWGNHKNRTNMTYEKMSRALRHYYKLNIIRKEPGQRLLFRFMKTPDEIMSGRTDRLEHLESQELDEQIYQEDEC
# How it was run: as §1
sequence,measurement,setting,value
TTAGTT,binding signal,[1],"1.2 fold enrichment (6-mer frequency, TF over GST control)"
same,binding signal,[2],"1.25 fold enrichment (6-mer frequency, TF over GST control)"
same,binding signal,[3],"1.68 fold enrichment (6-mer frequency, TF over GST control)"
same,binding signal,[4],"1.28 fold enrichment (6-mer frequency, TF over GST control)"
same,binding signal,[5],"1.37 fold enrichment (6-mer frequency, TF over GST control)"
same,binding signal,[6],"1.32 fold enrichment (6-mer frequency, TF over GST control)"
same,binding signal,[7],"1.37 fold enrichment (6-mer frequency, TF over GST control)"
same,binding signal,[8],"1.25 fold enrichment (6-mer frequency, TF over GST control)"
same,binding signal,[9],"2.25 fold enrichment (6-mer frequency, TF over GST control)"
same,binding signal,[10],"1.33 fold enrichment (6-mer frequency, TF over GST control)"
same,binding signal,[11],"1.37 fold enrichment (6-mer frequency, TF over GST control)"
same,binding signal,[12],"1.35 fold enrichment (6-mer frequency, TF over GST control)"
same,binding signal,[13],"1.23 fold enrichment (6-mer frequency, TF over GST control)"
same,binding signal,[14],"1.38 fold enrichment (6-mer frequency, TF over GST control)"
same,binding signal,[15],"1.25 fold enrichment (6-mer frequency, TF over GST control)"
same,binding signal,[16],"1.24 fold enrichment (6-mer frequency, TF over GST control)"
same,binding signal,[17],"1.45 fold enrichment (6-mer frequency, TF over GST control)"
same,binding signal,[18],"1.38 fold enrichment (6-mer frequency, TF over GST control)"

# Source: paper PMC7862700, “An all-to-all approach to the identification of sequence-specific readers for epigenetic DNA modifications on cytosine”
